Records with an inconclusive call do not appear. Entries that show only a call come without a potency. Calls of active or inactive are those of the source. Calls follow the shape of the dose curve; as a rule, active = well fitted curve in the direction sought with a large enough effect in the repeat runs; inconclusive = weak or mixed curves; inactive = no such curve, though single readings can be large; an effect the other way counts as inactive or inconclusive.
Molecular target: Androgen receptor (Homo sapiens) (UniProt P10275)
Assay: qHTS assay to identify small molecule agonists of the androgen receptor (AR) signaling pathway using the MDA cell line (AID 743040; also: nearly all actives have a fitted effect of over 20% in size)
Conditions: MDA-kb2 AR-luc cells, MMTV luciferase, 16 h; series mostly up to 70.3 µM
Method in brief: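 Stable MMTV-luciferase reporter in MDA-kb2 cells; note the promoter carries GR as well as AR response elements. 16 h compound treatment, 37C, 0% CO2; ONE-Glo luminescence endpoint.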

Androgen receptor (Homo sapiens), sequence (P10275 whole entry, looked up): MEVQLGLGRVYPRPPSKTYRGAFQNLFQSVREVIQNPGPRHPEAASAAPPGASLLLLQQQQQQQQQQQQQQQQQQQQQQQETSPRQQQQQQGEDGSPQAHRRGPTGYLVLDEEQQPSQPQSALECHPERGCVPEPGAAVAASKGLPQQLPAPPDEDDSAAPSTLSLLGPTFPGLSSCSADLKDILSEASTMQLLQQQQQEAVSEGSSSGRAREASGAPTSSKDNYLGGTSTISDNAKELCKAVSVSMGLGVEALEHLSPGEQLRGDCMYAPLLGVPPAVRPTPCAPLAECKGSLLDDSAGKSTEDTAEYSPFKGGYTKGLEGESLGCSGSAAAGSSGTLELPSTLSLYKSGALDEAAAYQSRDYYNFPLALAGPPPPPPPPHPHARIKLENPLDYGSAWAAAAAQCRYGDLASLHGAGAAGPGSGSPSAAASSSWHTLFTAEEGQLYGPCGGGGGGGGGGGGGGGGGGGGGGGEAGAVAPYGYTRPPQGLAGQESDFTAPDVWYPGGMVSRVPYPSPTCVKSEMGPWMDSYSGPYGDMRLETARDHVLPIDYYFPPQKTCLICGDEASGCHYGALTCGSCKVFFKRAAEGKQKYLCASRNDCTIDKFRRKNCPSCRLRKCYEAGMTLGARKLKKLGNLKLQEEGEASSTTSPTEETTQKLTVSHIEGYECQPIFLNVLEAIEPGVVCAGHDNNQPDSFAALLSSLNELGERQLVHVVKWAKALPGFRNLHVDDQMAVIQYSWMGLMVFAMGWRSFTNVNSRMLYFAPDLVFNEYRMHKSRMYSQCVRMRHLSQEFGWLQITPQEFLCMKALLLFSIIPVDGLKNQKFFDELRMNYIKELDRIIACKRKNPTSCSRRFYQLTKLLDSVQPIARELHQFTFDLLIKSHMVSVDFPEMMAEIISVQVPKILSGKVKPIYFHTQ

SMILES | Potency
CC1(C)CN=C(NN=C(/C=C/c2ccc(C(F)(F)F)cc2)/C=C/c2ccc(C(F)(F)F)cc2)NC1 | inactive
CCN(CC)c1c([N+](=O)[O-])cc(C(F)(F)F)c(N)c1[N+](=O)[O-] | inactive
CCCCOCN(C(=O)CCl)c1c(CC)cccc1CC | inactive
O=[N+]([O-])c1ccc2ccc3cccc4ccc1c2c34 | inactive
CNC(C)Cc1ccc2c(c1)OCO2 (configuration not stated) | inactive
N#CSCSC#N | inactive

System: not listed separately
Assay: qHTS assay to identify small molecule antagonists of the androgen receptor (AR) signaling pathway using the MDA cell line - cell viability counter screen (AID 743041; also: nearly all actives have a fitted effect of over 45% in size)
Conditions: MDA-kb2 viability, CellTiter-Fluor, 16 h, cells co-treated with R1881 androgen agonist; series mostly up to 70.3 µM
Method in brief: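 Using the breast carcinoma line MDA-kb2 AR-luc, test chemicals were co-incubated with R1881 for 16 h; CellTiter-Fluor reagent, added at 15.5 h, provided a fluorescence measure of live cells.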

SMILES | Potency
CC(C)CCCCCOC(=O)c1ccccc1C(=O)OCCCCCC(C)C | inactive
CCN(CC)c1c([N+](=O)[O-])cc(C(F)(F)F)c(N)c1[N+](=O)[O-] | inactive
CN(C)[C@@H]1C(=O)C(C(N)=O)=C(O)[C@@]2(O)C(=O)C3=C(O)c4c(O)ccc(Cl)c4[C@@](C)(O)[C@H]3C[C@@H]12 | inactive
C[C@@H]1O[C@@H](O[C@@H]2C=C3CC[C@@H]4[C@H](CC[C@]5(C)[C@@H](c6ccc(=O)oc6)CC[C@]45O)[C@@]3(C)CC2)[C@H](O)[C@H](O)[C@H]1O | inactive
Clc1ccc(CO/N=C(\Cn2ccnc2)c2ccc(Cl)cc2Cl)c(Cl)c1 | inactive
CCOP(=S)(OCC)OC(Cl)C(Cl)(Cl)Cl (configuration not stated) | inactive
COc1cc(N)c(Cl)cc1C(=O)NC1CN2CCC1CC2 (configuration not stated) | inactive
CC(C)OS(C)(=O)=O | inactive
ClC1=C(Cl)C2(Cl)C3C(Cl)C=CC3C1(Cl)C2(Cl)Cl (configuration not stated) | inactive
Clc1ccc(CCC(Cn2ccnc2)Sc2c(Cl)cccc2Cl)cc1 (configuration not stated) | inactive
CCCCOCN(C(=O)CCl)c1c(CC)cccc1CC | inactive
